# Results filed as inconclusive are left out. Activity calls are given as the source filed them. The call rests on the fitted dose curve; in most records, active means well fitted inhibition curve with a large enough effect; inconclusive means small, poorly fitted or top-dose-only effect; inactive means flat fitted curve, though single readings scatter.
# System: not listed separately
# Assay: Drug repurposing screens with cells derived from glioblastoma tumor samples (AID 1345199); further: nearly all actives have a fitted effect of over 40% in size
# Conditions: GBM patient neurospheres viability, ATP luminescence, 48 h; at 99.2 µM (top of the series); tumour line C
# Procedure, shortened: (§1)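 Four patient lines of CD133+ GBM neurospheres were screened at several concentrations; hits were retested in those lines plus three slower-growing GBM lines, using 48-hour treatment and ATP-based viability.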
# On the % scale 0 is the no-effect control and ±100 the full control effect; potency means the concentration at half of the fitted maximal effect.
row,Compound,"activity, negative = cell killing"
1,CC(C)C(C)(C)C(C)(C)C(C)(C)S,-11.4% (inactive)
2,O=C(Oc1ccccc1)c1cccc(C(=O)Oc2ccccc2)c1,1.54% (inactive)
3,c1ccc2occc2c1,4.01% (inactive)
4,CN1C(=O)c2ccccc2C1=O,6.36% (inactive)
5,Brc1ccccc1-c1ccccc1,6.63% (inactive)
6,C1=CC2C3C=CC(C3)C2C1 (configuration not stated),15.3% (inactive)

# Same assay, conditions: GBM patient neurospheres viability, ATP luminescence, 48 h; tumour line A
row,Compound,Potency
1,O=C(OCC(COC(=O)c1cccnc1)(COC(=O)c1cccnc1)COC(=O)c1cccnc1)c1cccnc1,14.1 µM (active)
2,CC(C)C(C)(C)C(C)(C)C(C)(C)S,28.2 µM (active)
3,CCNC(=O)NCCCOc1cccc(CN2CCCCC2)c1,17.8 µM (active)
4,CC(C)(C)C(O)/C=C/c1ccc2c(c1)OCO2 (configuration not stated),15.8 µM (active)
5,CC(C)=CCC/C(C)=C/CC/C(C)=C/CCC(=O)OC/C=C(\C)CCC=C(C)C,35.5 µM (active)
6,CCOC(=O)Cn1cccc1-c1nc(-c2ccc(OC)cc2)c(-c2ccc(OC)cc2)s1,6.31 µM (active)
7,O=C(O)CCCC[C@@H]1SC[C@@H]2NC(=O)N[C@@H]21,17.8 µM (active)

# System: astro (control astrocytes)
# Assay: as above
# Conditions: viability, ATP luminescence, 48 h; series mostly up to 45.9 µM; activity, negative = cell killing: at the top concentration
# Procedure, shortened: as §1
Compound,"activity, negative = cell killing",Potency
O=C(OCC(COC(=O)c1cccnc1)(COC(=O)c1cccnc1)COC(=O)c1cccnc1)c1cccnc1,-4.85% (inactive),–
O=P(O)(O)OCC(O)CO (configuration not stated),-12.6% (inactive),–
CC(C)C(C)(C)C(C)(C)C(C)(C)S,-5.48% [at 91.6 µM] (inactive),–
CCOC(=O)NNc1ccc(N(CC)CC(C)O)nn1 (configuration not stated),-18% (inactive),–
O=C(Oc1ccccc1)c1cccc(C(=O)Oc2ccccc2)c1,-17.3% [at 91.6 µM] (inactive),–
CCNC(=O)NCCCOc1cccc(CN2CCCCC2)c1,-13.6% (inactive),–
CC(=O)OCC[N+](C)(C)C,-15.5% (inactive),–
Nc1c[n+](N2CCOCC2)no1,-11.5% (inactive),–
O=C1CC[C@H](C(=O)N2CCCCC2)N1,-12.1% (inactive),–
COc1ccccc1OCC1CNC(=O)O1 (configuration not stated),-11.3% (inactive),–
c1ccc2occc2c1,-17.6% [at 91.6 µM] (inactive),–
O=C(Oc1ccccc1)c1ccccc1O,0.765% (inactive),–
CC(C(=O)O)c1ccc(/C=C2\CCCCC2=O)cc1 (configuration not stated),-23.7% (inactive),–
Cc1nc([N+](=O)[O-])cn1-c1ccc([N+](=O)[O-])cc1,-6.37% (inactive),–
CC(COc1ccccc1)NN (configuration not stated),-8.01% (inactive),–
C1N2CN3CN1CN(C2)C3,-0.287% (inactive),–
O=C(CCCCCCCCC#CI)Oc1ccccc1,-19.5% (inactive),–
O=C(c1ccccc1)c1ccccc1,-16.8% (inactive),–
CC(=O)OCC(=O)[C@@]1(O)[C@H](OC(C)=O)C[C@H]2[C@@H]3CCC4=CC(=O)C=C[C@]4(C)[C@@]3(F)[C@@H](O)C[C@@]21C,-9.26% (inactive),–
CC1c2ccccc2CN1NC(=O)c1ccc(Cl)c(S(N)(=O)=O)c1 (configuration not stated),-19.3% (inactive),–

Compound,"activity, negative = cell killing",Potency
CN1C(=O)c2ccccc2C1=O,-11.9% [at 91.6 µM] (inactive),–
CC(C)(C)C(=O)OCOC(=O)C1N2C(=O)CC2S(=O)(=O)C1(C)C (configuration not stated),-4.85% (inactive),–
CO/N=C(/C(=O)N[C@@H]1C(=O)N2C(C(=O)O)=C(Cn3nnc(C)n3)CS[C@H]12)c1csc(N)n1,-5.42% (inactive),–
CCOc1ccc(NS(=O)(=O)c2ccc(N)cc2)nn1,-17.9% (inactive),–
Cc1ccc(O)cc1,–,inactive
C[N+]1(CC2COC(c3ccccc3)(c3ccccc3)O2)CCCCC1 (configuration not stated),-3.16% (inactive),–
CC(C)(C)C(O)/C=C/c1ccc2c(c1)OCO2 (configuration not stated),-9.16% (inactive),–
CO/N=C(/C(=O)N[C@@H]1C(=O)N2C(C(=O)OCOC(=O)C(C)(C)C)=C(C)CS[C@H]12)c1csc(N)n1,-1.73% (inactive),–
CC(C)=CCC/C(C)=C/CC/C(C)=C/CCC(=O)OC/C=C(\C)CCC=C(C)C,-14.1% (inactive),–
CCOC(=O)Cn1cccc1-c1nc(-c2ccc(OC)cc2)c(-c2ccc(OC)cc2)s1,-4.25% (inactive),–
OCc1cccnc1,-6.27% (inactive),–
CC(C)(C)c1nnc(NS(=O)(=O)c2ccccc2)s1,-10.7% (inactive),–
O=C(O)CCCC[C@@H]1SC[C@@H]2NC(=O)N[C@@H]21,-17.1% (inactive),–
O=C(O)[C@H](O)[C@@H](O)[C@H](O[C@@H]1O[C@H](CO)[C@H](O)[C@H](O)[C@H]1O)[C@H](O)CO,-10.8% [at 21.2 µM] (inactive),–
N[C@@H](Cc1cc(I)c(O)c(I)c1)C(=O)O,13.6% (inactive),–
CC1CN(c2cc3c(cc2F)c(=O)c(C(=O)O)cn3-c2ccc(F)cc2F)CCN1 (configuration not stated),-9.01% (inactive),–
Brc1ccccc1-c1ccccc1,-12.6% [at 91.6 µM] (inactive),–
CCC(C(=O)NC(=O)NC(C)=O)c1ccccc1 (configuration not stated),-22.8% (inactive),–
C1=CC2C3C=CC(C3)C2C1 (configuration not stated),-13.5% [at 91.6 µM] (inactive),–
